Results on six compounds are retold here after PubChem BioAssay (EPA / NIEHS).

Some structures have more than one record in an assay (separate samples or runs), and their calls can disagree. Calls of active or inactive are those of the source. Rule for the calls: active = hit-call score of the fitted dose curve at least 0.9, where 1 is the maximum; inactive = score below 0.9.

Read-out in experiment [1]: Interleukin-6 (IL6), IL6 (gene 3569)
Kind of experiment: BSK_CASM3C_IL6: BioMAP Diversity Plus: CASM3C Assay for Interleukin-6 (IL6) Biomarker Activity for (AID 2283040). Particulars: primary human coronary artery smooth muscle cells; actives raise or lower the signal.

Read-out in experiment [2]: Tissue plasminogen activator (tPA), PLAT (gene 5327)
Kind of experiment: BSK_BE3C_tPA: BioMAP Diversity Plus: BE3C Assay for Tissue plasminogen activator (tPA) Biomarker Activity (AID 2283041).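 Note: tPA level quantified by ELISA one day after compound addition.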 Particulars: primary human bronchial epithelial cells; actives raise or lower the signal. The method in brief:
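Using human lung primary bronchial epithelial cells, tPA was measured by ELISA 24 h after dosing; data fitted relative to DMSO.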

Read-out in experiment [3]: Interleukin-8 (IL8), CXCL8 (gene 3576)
Kind of experiment: BSK_CASM3C_IL8: BioMAP Diversity Plus: CASM3C Assay for Interleukin-8 (IL8) Biomarker Activity (AID 2283042).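 Note: IL-8 protein level quantified by ELISA.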 Particulars: primary human coronary artery smooth muscle cells; actives raise or lower the signal.

Read-out in experiment [4]: Human Leukocyte Antigen - DR isotype (HLADR), HLA-DRA (gene 3122)
The experiment can be described thus: BSK_CASM3C_HLADR: BioMAP Diversity Plus: CASM3C Assay for Human Leukocyte Antigen - DR isotype (HLADR) Biomarker Activity (AID 2283043).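 Note: cell-surface HLA-DR protein level quantified by ELISA.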 The following applies: primary human coronary artery smooth muscle cells; actives raise or lower the signal.

Read-out in experiment [5]: Macrophage colony-stimulating factor (MCSF), CSF1 (gene 1435)
Kind of experiment: BSK_CASM3C_MCSF: BioMAP Diversity Plus: CASM3C Assay for Macrophage colony-stimulating factor (MCSF) Biomarker Activity (AID 2283044).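 Note: M-CSF protein amount quantified by ELISA after 24 h exposure.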 Particulars: primary human coronary artery smooth muscle cells; actives raise or lower the signal.

Read-out in experiment [6]: Low-density lipoprotein receptor (LDLR), LDLR (gene 3949)
The experiment can be described thus: BSK_CASM3C_LDLR: BioMAP Diversity Plus: CASM3C Assay for Low-density lipoprotein receptor (LDLR) Biomarker Activity (AID 2283045).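 Note: LDLR protein level on the cell surface quantified by ELISA.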 The following applies: primary human coronary artery smooth muscle cells; actives raise or lower the signal.

Read-out in experiment [7]: Monocyte Chemoattractant Protein-1 (MCP1), CCL2 (gene 6347)
The experiment can be described thus: BSK_CASM3C_MCP1: BioMAP Diversity Plus: CASM3C Assay for Monocyte Chemoattractant Protein-1 (MCP1) Biomarker Activity (AID 2283046).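 Note: MCP-1 level quantified by ELISA 24 h after dosing.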 Particulars: primary human coronary artery smooth muscle cells; actives raise or lower the signal.

Experiment [8] is described as follows: BSK_CASM3C_Proliferation: Cell Proliferation Assessment in the BioMAP Diversity Plus: CASM3C Assay (AID 2283047).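 Note: sulforhodamine B total protein stain as relative cell number at 560 nm; sub-confluent cells exposed 48 h before staining; fitted both ways against DMSO so gain or loss of cell number.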 Particulars: primary human coronary artery smooth muscle cells.
Read-out in experiment [9]: Monokine induced gamma interferon (MIG), CXCL9 (gene 4283)
Kind of experiment: BSK_CASM3C_MIG: BioMAP Diversity Plus: CASM3C Assay for Monokine induced gamma interferon (MIG) Biomarker Activity (AID 2283048).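 Note: MIG protein level measured by ELISA.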 Particulars: primary human coronary artery smooth muscle cells; actives raise or lower the signal.

Read-out in experiment [10]: serum amyloid A (SAA), SAA1 (gene 6288)
Kind of experiment: BSK_CASM3C_SAA: BioMAP Diversity Plus: CASM3C Assay for serum amyloid A (SAA) Biomarker Activity (AID 2283049).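 Note: SAA protein level quantified by ELISA.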 The following applies: primary human coronary artery smooth muscle cells; actives raise or lower the signal.

Experiment [11] in a line: BSK_CASM3C_SRB: Viability Assessment in the BioMAP Diversity Plus: CASM3C Assay (AID 2283050).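 Note: total protein by SRB staining as cytotoxicity measure in parallel cultures; cells exposed to compound for 24 h.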 The following applies: primary human coronary artery smooth muscle cells.
Read-out in experiment [12]: Thrombomodulin, THBD (gene 7056)
The experiment can be described thus: BSK_CASM3C_Thrombomodulin: BioMAP Diversity Plus: CASM3C Assay for Thrombomodulin Biomarker Activity (AID 2283051).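 Note: thrombomodulin protein level measured by ELISA 24 h after dosing.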 The following applies: primary human coronary artery smooth muscle cells; actives raise or lower the signal.

Read-out in experiment [13]: Tissue Factor, F3 (gene 2152)
Kind of experiment: BSK_CASM3C_TissueFactor: BioMAP Diversity Plus: CASM3C Assay for Tissue Factor Biomarker Activity (AID 2283052).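 Note: cell surface tissue factor protein level read by ELISA.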 Particulars: primary human coronary artery smooth muscle cells; actives raise or lower the signal.

Read-out in experiment [14]: Interferon-gamma inducible Protein 10 (IP10), CXCL10 (gene 3627)
Kind of experiment: BSK_hDFCGF_IP10: BioMAP Diversity Plus: hDFCGF Assay for Interferon-gamma inducible Protein 10 (IP10) Biomarker Activity (AID 2283053). Particulars: primary human foreskin fibroblasts; actives raise or lower the signal. In a few lines: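 Chemical-treated human skin fibroblasts (primary) were sampled at 24 h for IP-10 by ELISA. Both increases and decreases relative to DMSO were scored.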

Read-out in experiment [15]: Urokinase-type plasminogen activator receptor (uPAR), PLAUR (gene 5329)
The experiment can be described thus: BSK_CASM3C_uPAR: BioMAP Diversity Plus: CASM3C Assay for Urokinase-type plasminogen activator receptor (uPAR) Biomarker Activity (AID 2283054).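 Note: cell-surface uPAR protein level quantified by ELISA.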 Particulars: primary human coronary artery smooth muscle cells; actives raise or lower the signal.

Read-out in experiment [16]: Vascular cell adhesion molecule 1 (VCAM1), VCAM1 (gene 7412)
The experiment can be described thus: BSK_CASM3C_VCAM1: BioMAP Diversity Plus: CASM3C Assay for Vascular cell adhesion molecule 1 (VCAM1) Biomarker Activity (AID 2283055).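 Note: VCAM-1 protein level quantified by ELISA on the cells.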 The following applies: primary human coronary artery smooth muscle cells; actives raise or lower the signal.

Read-out in experiment [17]: Collagen III, COL3A1 (gene 1281)
Kind of experiment: BSK_hDFCGF_CollagenIII: BioMAP Diversity Plus: hDFCGF Assay for Collagen III Biomarker Activity (AID 2283056). The following applies: primary human foreskin fibroblasts; actives raise or lower the signal. In a few lines:
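Cells: human foreskin fibroblasts, primary. Dosing followed by 24 h incubation, then ELISA for collagen III. Both increases and decreases scored relative to DMSO.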

Read-out in experiment [18]: Epidermal growth factor receptor (EGFR), EGFR (gene 1956)
Kind of experiment: BSK_hDFCGF_EGFR: BioMAP Diversity Plus: hDFCGF Assay for Epidermal growth factor receptor (EGFR) Biomarker Activity (AID 2283057). Particulars: primary human foreskin fibroblasts; actives raise or lower the signal. The method in brief:
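Cell-based multiplexed assay in primary human foreskin fibroblasts. EGFR is read by ELISA 24 h after treatment and compared with DMSO controls.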

Read-out in experiment [19]: Interleukin-8 (IL8), CXCL8 (gene 3576)
The experiment can be described thus: BSK_hDFCGF_IL8: BioMAP Diversity Plus: hDFCGF Assay for Interleukin-8 (IL8) Biomarker Activity (AID 2283058). Particulars: primary human foreskin fibroblasts; actives raise or lower the signal. In a few lines:
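IL-8 levels from compound-treated primary human fibroblasts were read by ELISA at 24 h, with DMSO serving as baseline for bidirectional fitting.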

A short description of experiment [20]: BSK_hDFCGF_Proliferation: Cell Proliferation Assessment in the BioMAP Diversity Plus: hDFCGF Assay (AID 2283059).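 Note: curves fitted for both rise and fall of signal versus DMSO baseline.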 The following applies: primary human foreskin fibroblasts. The method in brief:
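Total protein read at 560 nm after 0.1% SRB staining of TCA-fixed human skin fibroblasts, […]. Activity is fitted in both directions relative to DMSO as baseline.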

With `NC(=O)C(F)(F)C(F)(F)C(F)(F)C(F)(F)F`, the result in experiment [1], in experiment [2], in [3], in [4], in experiment [5] and in experiment [6] was inactive. Also, the outcome in experiment [7], in [8], in experiment [9], in [10], in [11] and in experiment [12] was inactive. Besides, the outcome in [13], in experiment [14], in [15], in [16], in experiment [17] and in experiment [18] was inactive. Also, the outcome in experiment [19] and in experiment [20] was inactive.
As for `CCCCNc1ccccc1`, the outcome in experiment [1], in [2], in [3], in [4], in experiment [5] and in [6] was inactive. Moreover, the outcome in [7], in experiment [8], in experiment [9], in experiment [10], in experiment [11] and in experiment [12] was inactive. Moreover, the result in experiment [13], in [14], in experiment [15], in [16], in experiment [17] and in experiment [18] was inactive. Also, the result in experiment [19] and in experiment [20] was inactive.
Turning to `CCCCCCCCC(F)(F)C(F)(F)C(F)(F)C(F)(F)C(F)(F)C(F)(F)F`, the outcome in experiment [1], in experiment [2], in [3], in experiment [4], in experiment [5] and in experiment [6] was inactive. The result in [7], in experiment [8], in [9], in experiment [10], in [11] and in experiment [12] was inactive. The outcome in experiment [13], in experiment [14], in [15], in [16], in experiment [17] and in experiment [18] was inactive. Further, the outcome in experiment [19] and in experiment [20] was inactive.
Turning to `OCC(F)(F)C(F)(F)C(F)(F)C(F)F`, the outcome in [1], in experiment [2], in [3], in [4], in experiment [5] and in experiment [6] was inactive. The result in experiment [7], in experiment [8], in experiment [9], in experiment [10], in experiment [11] and in experiment [12] was inactive. For the same compound, the result in experiment [13], in [14], in experiment [15], in [16], in [17] and in [18] was inactive. The result in experiment [19] and in experiment [20] was inactive. For the same compound, the concentration at half-maximal activity (AC50) – broadly, the concentration at which the activity in the assay is half-maximal – in experiment [6] is 292 nM (active).
As to `OCC(F)(F)C(F)(F)C(F)(F)C(F)(F)C(F)(F)C(F)F`, the outcome in experiment [1], in experiment [2], in experiment [3], in [4], in experiment [5] and in [6] was inactive. For the same compound, the outcome in experiment [7], in experiment [8], in experiment [9], in experiment [10], in experiment [11] and in [12] was inactive. The outcome in experiment [13], in [14], in experiment [15], in experiment [16], in [17] and in experiment [18] was inactive. For the same compound, the outcome in [19] and in [20] was inactive.
Turning to `O=C(O)C(F)(F)C(F)(F)F`, the outcome in experiment [1], in experiment [2], in [3], in experiment [4], in [5] and in experiment [6] was inactive. In addition, the result in experiment [7], in [8], in [9], in [10], in [11] and in experiment [12] was inactive. The result in experiment [13], in experiment [14], in experiment [15], in experiment [16], in [17] and in experiment [18] was inactive. The result in experiment [19] and in experiment [20] was inactive.
